From PubChem BioAssay AID588549 (Broad Institute, 2011)
In all, about 360,000 compounds went through this assay and about 780 (0.22%) were called active. For the sample, actives were picked, then their nearest neighbours and some compounds at random. A number with no mark means an inactive call. Cut-off read from the data, not from the text of the source: active = inhibition above about 8.5% (passing the limit was not always enough); inconclusive = no clear call, values can overlap the other calls.

Tested on: Mycobacterium tuberculosis FadD28 fatty-acid-AMP ligase
Assay: inhibitors of FadD28 bisubstrate probe binding, primary screen, biochemical, fluorescence polarization, single point (AID 588549)
Conditions: at 12.5 µM, hits give high values

SMILES | inhibition
O=C1NC(=O)N(c2ccccc2)C(=O)/C1=C/c1ccc([N+](=O)[O-])s1 | 25.4% (active)
CC1CCCC(C)N1C(=O)COC(=O)COc1ccccc1C#N (configuration not stated) | -1.75%
COc1ccc(/C=C/CN2CCCC(C(=O)c3cc(F)ccc3F)C2)cc1 (configuration not stated) | -1.96%
C=C1c2c(Cl)ccc(O)c2C(O)=C2C(=O)[C@]3(O)C(O)=C(C(N)=O)C(=O)[C@@H](N(C)C)[C@@H]3[C@@H](O)C12 (some centres not stated) | 11.1% (active)
CN(C(=O)C1CCN(c2ncnc3c2nc2n3CCCCC2)CC1)C1CCCCC1 | -3.36%
Cc1cccc(C)c1NC(=O)CS(=O)CC(=O)N1CCN(c2ccccc2)CC1 (configuration not stated) | 0.692%
COc1cc2c(C(=O)O)c(C)n(C)c2c2ccccc12 | 2.25%
COc1ccccc1CNC(=O)CSc1nc(=O)n(Cc2ccncc2)c2c1CCC2 | -0.173%
Cc1nn(C)c(Cl)c1CN1CCC(n2nccc2NC(=O)C2CCCC2)CC1 | 1.24%
COC(=O)c1ccc(CSc2nnc(NC(C)C)s2)cc1 | -3.65%
CC1CCCCC1NC(=O)c1cc(=O)[nH]c2ccccc12 (configuration not stated) | -0.133%
Cc1ccc(NC(=O)C(c2ccccc2)N2CCN(C(=O)c3ccco3)CC2)cc1 (configuration not stated) | -0.809%
CC(=O)N1CCN(S(=O)(=O)c2ccc(C)c([N+](=O)[O-])c2)C1C(C)C (configuration not stated) | -3.8%
CC(C)CC(N=C1NC(C)(C)Cc2ccccc21)C(=O)O (configuration not stated) | -3.18%
Nc1cc(C(=O)N2CCN(c3ccccc3Cl)CC2)ccc1N1CC2CC(C1)c1cccc(=O)n1C2 (configuration not stated) | 0.263%
Cc1ccc(S(=O)(=O)N(C)c2ccc(OCC(=O)OCc3ccc(C#N)cc3)cc2)cc1 | -1.59%
COc1ccc(OC)c(C(=O)c2coc3ccc(O)c(CN4CCOCC4)c23)c1 | -2.66%
CN(C)c1ccc(Nc2c3c4c(cccc4n(C)c2=O)C(=O)c2ccccc2-3)cc1 | -0.49%
O=C(O)c1ccccc1N=N/C(=N/Nc1cc(S(=O)(=O)O)ccc1O)c1ccccc1 | 8.82% (active)
Cc1nnc(Nc2ccccc2F)s1 | -1.11%
CC(=O)Nc1cccc(/C(C)=N/NC(=O)c2c(-c3ccccc3Cl)noc2C)c1 | -2.25%
COC(=O)C1(C)CC1(c1ccccc1)c1ccccc1 (configuration not stated) | -0.161%

SMILES | inhibition
COC(=O)C1CCN(C(=O)c2ccc3oc(Cc4ccc(Cl)cc4)nc3c2)CC1 | -0.812%
Cc1ccc(O)c(-c2cc(C(=O)Nc3c(C)n(C)n(-c4ccccc4)c3=O)[nH]n2)c1 | -2.28%
COc1ccc(C(=O)NCC2CCCO2)cc1S(=O)(=O)NCc1ccc(Cl)cc1 (configuration not stated) | -1.14%
C=CCn1c(SCc2cc(C(=O)OC)c(C)o2)nnc1-c1ccncc1 | -3.43%
CCc1nc2c(OCCOc3ccccc3)cccn2c1N(C)C(=O)c1cccs1 | -4.76%
Cc1ccc(S(=O)(=O)N2CCOCC2)cc1NC(=O)CSc1nnc(N)s1 | 1.4%
O=c1c(F)cn(C2CCCO2)c(=O)n1Cc1ccccc1Cl (configuration not stated) | -2.45%
COC(=O)C1CC2=C(CC(C)(C)CC2=O)N(c2ccccc2)C1=O (configuration not stated) | 1.35%
CSc1ccc(CN2CCC2(C)C(=O)Nc2ccc(C)c(O)c2)cc1 (configuration not stated) | -2.96%
COc1c(O)cc2oc(-c3ccc(O)c(O)c3)cc(=O)c2c1O | 13.9% (active)
Cc1ccc(/C([O-])=C(/C(=S)NCc2ccco2)[n+]2ccccc2)cc1[N+](=O)[O-] | 1.32%
CCN1CC(CN(C)Cc2nc(-c3ccc(Cl)cc3)no2)CC1=O (configuration not stated) | -0.366%
O=C(Cc1ccc([N+](=O)[O-])cc1)NCCS(=O)(=O)N1CCN(c2ccccc2)CC1 | -0.717%
CCc1ccc(-c2cc(C)no2)cc1S(=O)(=O)NCCc1ccc(S(N)(=O)=O)cc1 | -1.2%
COCCCn1c(-c2cccs2)nc2nc3ccccc3nc21 | -0.0615%
CCCN(C(=O)c1nc2nccc(C)n2n1)c1c(N)n(Cc2ccccc2)c(=O)[nH]c1=O | 0.906%
CCn1nnc2cc(C(=O)Nc3ccc(C(=O)OC(C)C)cc3)ccc21 | -3.75%
Cc1ccc(C)c2c1cc(C)c1nnc(SCC(=O)Nc3cccc(C(=O)O)c3)n12 | -2.19%
COc1ccc(Cl)cc1NC(=O)CN(C)C(=O)c1cn(-c2ccccc2)nc1-c1cccs1 | -1.26%
CCc1nc2ccc(C(=O)NC3CCN(Cc4ccccc4)CC3)cn2c1N(CC)CCOC | -4.48%
COc1cc(C(=S)NCc2ccccc2)cc(Br)c1O | 11% (active)
COC(=O)CCCCC1=CCC2C(=O)C=C(O)C2C1 (configuration not stated) | -1.93%

SMILES | inhibition
Cc1ccc(S(=O)(=O)N2C[C@H]3C(=O)C[C@@H](c4cccc5ccccc45)N(S(=O)(=O)c4ccc(C)cc4)[C@H]3C[C@H]2c2ccc(Cl)cc2)cc1 | -2.51%
O=C(CN1C(=O)NC2(CCCC2)C1=O)NCC1CCCO1 (configuration not stated) | -1.47%
COc1ccccc1C(=O)NC(=S)NC12CC3CC(CC(C3)C1)C2 | -0.832%
Cc1nc(NC(=O)CN(C)S(=O)(=O)c2ccc(Cl)cc2)sc1C | 0.291%
O=C(COC(=O)c1cccc(Cl)c1)NC(=O)NCc1ccccc1 | -1.95%
COc1cccc(/C=C2\SC(=N)N(c3ccc(F)cc3)C2=O)c1 | -2.96%
CC1CCN(C(=O)c2cc3nc(C4CC4)cc(C(F)(F)F)n3n2)CC1 | -2.25%
CO[C@@H]1[C@@H](OC(N)=O)[C@@H](O)C(Oc2ccc3c(O)c(NC(=O)c4ccc(O)c(CC=C(C)C)c4)c(=O)oc3c2C)OC1(C)C (some centres not stated) | -2.46%
CCC(C)(C)c1ccc(Oc2ccc(NC(=O)COC(=O)C3=COCCO3)cc2)cc1 | -2.88%
C=CCN(CC=C)CCOc1ccccc1[N+](=O)[O-] | 0.271%
CCCC1C(c2ccccc2)C(C#N)(C#N)C2(C#N)CC1(N)NC2=O (configuration not stated) | -0.503%
CCCCN=C1N/C(=C\c2ccco2)C(=O)N1c1ccccc1 | -0.549%
O=C(Nc1cccc(-c2cccc(Cl)c2)c1)C1CCN(C2CCC2)CC1 | -25.6%
CC1CC(C)CN(C(=O)COC(=O)c2ccc3ncsc3c2)C1 (configuration not stated) | -1.75%
Cc1cc(OCCCC(=O)Nc2cc(S(=O)(=O)N3CCOCC3)ccc2N2CCOCC2)ccc1Cl | 0.172%
Cc1ccc(NC(=O)CN2C(=O)NC(C)(c3ccc(Cl)cc3)C2=O)c(Br)c1 (configuration not stated) | -1.17%
COc1cccc2c(O)cc(=O)n(C)c12 | -3.24%
CCCn1c(=S)[nH]c2ccc(C(F)(F)F)cc21 | -2.34%
O=C(Nc1ccc(N2CCOCC2)c(Cl)c1)c1ccc(S(=O)(=O)N2CCOCC2)cc1 | -1.1%
CS(=O)(=O)N(Cc1ccccc1)c1ccc(C(=O)NN=C2CCCCCC2)cc1 | -7.2%
O=Nc1c(O)cc(O)c2ccccc12 | -1.75%
Cc1nn(Cc2ccccc2)c(C)c1C(=O)N1CCN(CC(=O)Nc2ccccc2Cl)CC1 | -3.56%

SMILES | inhibition
COc1cccc2c(C)c(C(=O)O)[nH]c12 | 15.1% (active)
Cc1ccc(N(Cc2ccc(C(=O)Nc3ccccc3C(=O)NCc3ccco3)cc2)S(C)(=O)=O)cc1C | -1.65%
O=C(Nc1c2c(nn1-c1ccccc1)CS(=O)(=O)C2)C1CCCC1 | -0.538%
CCC(C)C(CO)NC(=O)/C=C/[C@H]1O[C@@H](n2cnc3c(NC(=O)c4ccccc4)ncnc32)[C@H](O)[C@@H]1O (some centres not stated) | -0.392%
C[C@H]([C@@H](O)[C@@H](O)[C@@H](C)C(C)(C)C)[C@H]1CC[C@H]2C3CC[C@H]4C[C@H](OS(=O)(=O)O)[C@@H](OS(=O)(=O)O)C[C@]4(C)[C@H]3CC[C@]12C (some centres not stated) | -4.53%
CCN(CC(=O)NCc1cccs1)C(=O)c1cccc(S(=O)(=O)Nc2ccccc2OC)c1 | -3.38%
O=C(Cn1nnc(-c2ccccc2)n1)N/N=C/c1ccc(-c2ccc(Cl)cc2)o1 | -1.53%
Cc1cc(-c2ccc(C)c(S(=O)(=O)Nc3ccc(S(N)(=O)=O)cc3)c2)on1 | 14.4% (active)
COc1cccc(/C=N/Nc2ccc(S(=O)(=O)Nc3ccccc3C(=O)O)cc2[N+](=O)[O-])c1O | 35.4% (active)
CC1=CC2=NC(=O)CC(C)(C(=O)N(CC(=O)NC(C)(C)C)Cc3ccccc3)N2C=C1 (configuration not stated) | 0.336%
O=C(CSc1n[nH]c(=O)n1-c1ccccc1)Nc1ccccc1C(F)(F)F | -1.05%
COc1c(C)cc(C(=O)C2CCCN(S(=O)(=O)c3c(C)noc3C)C2)cc1C (configuration not stated) | -0.846%
O=C(O)C(c1ccccc1)N1C(=O)/C(=C\c2ccc(-c3cccc(Cl)c3)o2)SC1=S (configuration not stated) | 13% (active)
O=S(=O)(Nc1ccc2nc(-c3ccco3)[nH]c2c1)c1ccccc1 | -2.01%
CC(C)C(NC(=O)c1c(F)cccc1F)C(=O)NNC(=O)c1ccccc1 (configuration not stated) | -3.91%
CCCNC(=O)c1cc(C2CCCCN2C(=O)OC)on1 (configuration not stated) | -0.481%
Cc1sc2ncnc(SCC(=O)NC3CCS(=O)(=O)C3)c2c1C (configuration not stated) | -1.04%
CC(=O)Nc1ccc(S(=O)(=O)NCCC(=O)N2CCN(c3ccccc3Cl)CC2)cc1 | -0.39%
COc1ccccc1CNC(=O)c1ccc(Cl)c(S(=O)(=O)N2CCCC2)c1 | 1.35%
CC(=O)c1nn(-c2cccc(C(F)(F)F)c2)c(=O)[nH]c1=O | -2.32%
O=C(Cn1c2[n+](c3ccc(C(F)(F)F)cc31)CCCCC2)Nc1c(F)cccc1F | 4.18%
